{
  "source": "the supplement of paper PMC8728848",
  "note": "About 410 targets per protein were measured; listed, in parts, are those with the strongest signals and a random draw of the rest.",
  "data": [
    {"system": "Fuc(a1-2)[GalNAc(a1-3)]Gal(b1-3)GlcNAc(b1-2)Man(a1-3)[Fuc(a1-2)[GalNAc(a1-3)]Gal(b1-3)GlcNAc(b1-2)Man(a1-6)]Man(b1-4)GlcNAc(b1-4)[Fuc(a1-6)]GlcNAc", "assay": "glycan array binding signal (z-score within array); higher = stronger binding", "settings": "glycan notation: IUPAC condensed, linker removed", "procedure,_shortened": "(§1)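 The binding signal is a Z-score computed within each array. Data were drawn from 3228 arrays in the Consortium for Functional Glycomics database, restricted to those with a known protein sequence. Scores were averaged over arrays of the same protein sequence at different concentrations or buffers, and over linkers, and negative values can be taken as non-binding.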", "values": [
      {"substance": "AgI/II Vhelical-GFP (Streptococcus mutans)", "glycan array binding signal (z-score)": -0.218},
      {"substance": "LcI (Legionella pneumophila)", "glycan array binding signal (z-score)": -0.427},
      {"substance": "Actinohivin (Actinomycete K97)", "glycan array binding signal (z-score)": 0.857}
    ]},
    {"system": "Fuc(a1-3)[Gal(b1-4)]Glc6S", "assay": "glycan array binding signal (z-score within array); higher = stronger binding", "settings": "glycan notation: IUPAC condensed, linker removed", "procedure,_shortened": "as §1", "values": [
      {"substance": "AgI/IIC123-GFP (Streptococcus mutans)", "glycan array binding signal (z-score)": -0.357},
      {"substance": "BambL (Burhholderia ambifaria), Q0B4G1", "glycan array binding signal (z-score)": -0.021},
      {"substance": "SiiE (Salmonella typhimurium), A0A0H3NVH0", "glycan array binding signal (z-score)": 1.25}
    ]}
  ]
}
